# High-throughput results as filed in PubChem BioAssay.
# Tau fibril FP: inhibitors of human tau fibril formation; K18 P301L tau heparin fibrillization, Alexa594 FP, 6 h; Potency, µM (doses to about 57.7 µM), for inactives: top-dose activity, negative = inhibition, usual class: inhibitors; 280,000 compounds, 0.39% hits; AID 1468; note: nearly all actives have a fitted effect of over 55% in size
# Target sequence (P10636 561-689 P618L limits assumed): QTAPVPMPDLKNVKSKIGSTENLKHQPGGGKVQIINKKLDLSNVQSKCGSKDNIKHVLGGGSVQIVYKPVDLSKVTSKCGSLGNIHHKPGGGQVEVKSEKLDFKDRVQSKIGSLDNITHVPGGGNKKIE
#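 Compound effects on tau fibrillization are measured by Alexa 594 fluorescence polarization (ex 555, em 632 nm). K18 P301L tau is used at 15 uM with 0.24 uM labeled tracer, and 20 uM heparin induces aggregation over 6 hr at 37 C.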
# Tau fibril ThT: tau fibrillization inhibition (ThT binding); 270,000 compounds, 2.1% hits; Potency, µM (doses to about 57.4 µM), for the others: at the top dose activity, negative = inhibition, actives largely listed as inhibitors; AID 1460; P10636; recombinant tau K18 P301L, heparin-induced fibrillization, ThT fluorescence; note: nearly all actives have a fitted effect of over 55% in size
#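 Using a mix of unlabeled (15 uM) and Alexa 594-labeled (0.24 uM) tau K18 P301L, heparin-triggered fibrillization over 6 hr at 37 C was scored by ThT fluorescence.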
# Luc counter: Kinase-Glo luciferase inhibition (counter-screen). Kinase-Glo luciferase, ATP luminescence, 8 min. Potency, µM (top dose mostly 38.3 µM), without a hit: at the top dose activity change, negative = inhibition, hits mostly inhibitors. 200,000 compounds, 0.28% hits. AID 1379; note: nearly all actives have a fitted effect of over 60% in size
#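 Luminescence was the read-out, taken after 8-minute incubation at ambient temperature. Luciferase turned over luciferin with 10 uM ATP in imidazole pH 7.2 buffer containing KCl, MgCl2, Tween 20 and BSA.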
# NPSR antagonist: antagonists of human neuropeptide S receptor cAMP signaling. Q6W5P4. CHO-NPSR cells, cAMP TR-FRET, antagonist mode. Potency, µM (series often up to 38.3 µM), inactives show at the highest dose activity change, negative = inhibition, actives largely listed as inhibitors. 220,000 compounds, 1% hits; note: nearly all actives have a fitted effect of over 50% in size
# Target sequence (Q6W5P4 whole entry, looked up): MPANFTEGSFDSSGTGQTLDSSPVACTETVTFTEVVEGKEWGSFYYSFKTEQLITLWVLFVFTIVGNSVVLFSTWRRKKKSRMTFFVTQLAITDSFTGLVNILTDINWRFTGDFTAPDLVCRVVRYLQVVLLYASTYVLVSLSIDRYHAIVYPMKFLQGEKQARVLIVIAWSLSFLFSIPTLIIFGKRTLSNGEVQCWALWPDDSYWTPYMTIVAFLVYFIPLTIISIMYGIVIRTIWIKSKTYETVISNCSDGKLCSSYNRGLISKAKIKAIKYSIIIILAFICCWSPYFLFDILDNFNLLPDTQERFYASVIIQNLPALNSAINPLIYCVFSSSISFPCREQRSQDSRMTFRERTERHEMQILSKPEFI
# Tau fluor cs: counter-screen for tau fibril formation inhibitors; tau K18 P301L Alexa594 fluorescence, heparin fibrillization; 280,000 compounds, 0.93% hits; Potency, µM (doses to about 57.7 µM), for inactives: top-dose activity change, negative = decrease; note: nearly all actives have a fitted effect of over 55% in size
#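 Human tau K18 P301L (15 uM unlabeled, 0.24 uM Alexa 594-labeled) in 100 mM sodium acetate pH 7 with 20 uM heparin, 6 hr at 37 C. ThT 30 uM added, 1 hr ambient; Alexa 594 FP and total fluorescence read at 555/632 nm.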
# Numbers without * were called inactive; ? = inconclusive; nt = no result given; ! = repeats disagree; [ ] = another dose, or the depositor's remark. Only some compounds are listed: those with a hit (about 3.3% of all), similar ones and a draw of the others. Calls come from the whole dose curve; as a rule, active = well fitted curve in the direction sought with a large enough effect; inconclusive = small, poorly fitted or top-dose-only effect, or another doubt; inactive = no such curve, though single readings can be large; an effect the other way counts as inactive or inconclusive. % is set by controls: 0 for no effect and ±100 for the full control effect; potency is the fitted concentration of half-maximal effect.
SMILES,Tau fibril FP,Tau fibril ThT,Luc counter,NPSR antagonist,Tau fluor cs
Cc1cc(C)cc(NC2=C(c3ccccc3)C(=O)c3ccccc32)c1,4.5%,?,nt,nt,7.94µM*[quencher]
Oc1cc2c(cc1O)C(c1ccccc1)CNCC2 (stereo unspecified),?,?,-9.7%,-3.2%[46.1 µM],?
CC#C[C@]1(O)CC[C@H]2[C@@H]3CCC4=CC(=O)CCC4=C3[C@H](c3ccc(N(C)C)cc3)C[C@@]21C,3.7%,-16.9%,-1.9%,nt,-20.9%
CCn1c(C)cc(=S)c2ccccc21,?,20µM*,-21.7%,?,-29.2%
CCOc1ccc(S(=O)(=O)Nc2ccc3oc(C)c(C(=O)OCCOC)c3c2)cc1,2.2%,-11.9%,nt,nt,-29.8%
Cc1cc(C)c(NC(=O)Cn2c(=O)n(-c3cccc(C(F)(F)F)c3)c(=O)c3c(C)c(C)sc32)c(C)c1,-14.3%,13.9%,nt,nt,9.6%
O=C1CCCCC/C1=N/Nc1ccc(OCc2ccccc2)cc1,4.4%,11.2µM*,nt,-20.6%,?
CCOc1ccc(/C=C/C(=O)c2c(O)c3ccccc3oc2=O)cc1,2.5%,?,-4.6%,4.8%[46.1 µM],1.0%
C/C(C/C(C)=C1/SC(=S)NC1=O)=C1\SC(=S)NC1=O,-1.1%,15.8µM*,-2.5%,-33.0%,-25.1%
O=C(O)c1ccc(Cl)c(S(=O)(=O)Nc2ccc3[nH]c(=O)[nH]c3c2)c1,?,14.1µM*,nt,-0.9%,?
O=C1C=CC(=O)N1CCCCCCN1C(=O)C=CC1=O,25.1µM*,?,1.5%,?,-21.0%
C/C(=N\NC(=O)c1ccccc1NC(=O)c1ccc(Cl)cc1)c1ccncc1,-2.1%,-3.5%,1.26µM*,-29.8%,-9.4%
CCn1c(SC(C)C)nnc1-c1cc(-c2ccccc2)sc1N,-10.6%,12.6µM*,0.2%,-17.2%[46.1 µM],?
O=C(O)c1cccc(Cn2c(Cl)c(/C=N/NC(=O)c3cc4ccccc4cc3O)sc2=O)c1,?,20µM*,nt,13.5%,?
CCCCOc1ccc(/C=C2/Sc3ccccc3C2=O)cc1,1.0%,3.55µM*,-16.5%,3.7%[46.1 µM],?
CCOc1ccc(NS(=O)(=O)c2ccc3[nH]cc(C(=O)NC4CCCC4)c(=O)c3c2)cc1,25.1µM*,-1.0%,nt,nt,?
COc1ccccc1NC(=O)CN1C(=O)C(c2ccc(F)cc2)=NC12CCCCC2,-4.8%,-0.9%,nt,nt,-14.5%
Cc1nc(C)c(C(=O)Nc2ncc([N+](=O)[O-])s2)o1,?,25.1µM*,?,-21.6%,-23.3%
COc1cccc(NC(=O)CSC2=Nc3ccccc3C3=NC(CCC(=O)NCCc4ccccc4)C(=O)N23)c1 (stereo unspecified),0.2%,-8.0%,nt,nt,-15.0%
Cc1ccc(C(=O)Nc2ccc(C(=O)N/N=C/c3c[nH]c4ccccc34)cc2)cc1,10.7%,12.6µM*,6.0%,-28.1%,14.1µM*[quencher]
COc1ccccc1NS(=O)(=O)c1ccc(N/N=C/c2ccccc2OCC(=O)O)c([N+](=O)[O-])c1,1.2%,10µM*,nt,-21.3%,?
COc1ccc2nc(-n3c(C)ccc3C)sc2c1,-11.9%,?,1.0%,-0.1%[46.1 µM],-12.0%
CCCC1Nc2ccc(C(=O)O)cc2C2C=CCC12 (stereo unspecified),?,22.4µM*,-1.8%,-9.8%,?
O=C1S/C(=C\c2ccc(N3CCOCC3)o2)C(=O)N1c1ccccc1,?,11.2µM*,-3.7%,-39.8%,-23.7%
Cc1ccc(CNC(=O)c2c(C)oc3nc(C)nc(N4CCOCC4)c23)cc1,-10.3%,4.5%,nt,nt,-3.5%
NS(=O)(=O)c1ccc(NCc2c(F)cccc2Cl)cc1,-0.5%,-2.6%,0.2%,-27.1%[46.1 µM],-0.4%
O=C(Cc1ccccc1Cl)NC1(O)C(=O)c2ccccc2C1=O,?,2.82µM*,nt,-19.3%,-28.6%
COc1cccc(CCNC(=O)c2c(O)nc3cc(C)ccn3c2=O)c1,-8.3%,-14.4%,nt,nt,-5.2%
COc1ccc2ccc3c(c2c1)N=C[C@]1(O3)N(C)c2ccccc2C1(C)C,?,20µM*,-1.8%,-23.4%[46.1 µM],?
Cc1nn(-c2ccc(Cl)cc2)c(=O)c2ccccc12,-1.5%,4.1%,-0.3%,-33.0%,2.1%
